Assay results: PubChem BioAssay
Where “and” joins values, the source holds several entries; their conditions need not be identical. Equal values may be shown once. Calls of active or inactive are those of the source.

Columns and labels:
[1] = system: Plasmodium falciparum Sir2 (PF13_0152, Sir2A); assay: pfSir2 binders on small-molecule microarrays, primary screen, biochemical, small-molecule microarray, 635 nm fluorescence (AID 1098); conditions: small-molecule microarray binding, fluorescence 635 nm; higher = more signal;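 note: score merges spot fluorescence intensity with its signal-to-noise ratio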
[2] = small-molecule microarray binders of probe aDKK1, primary screen, biochemical, biotinylated probe, 635/667 nm fluorescence (AID 1099); conditions: higher = more signal;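 note: score merges 667nm spot fluorescence with signal to noise across triplicate slides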
[3] = small-molecule microarray binders of probe aCHRDL2, primary screen, biochemical, biotinylated probe, 635/667 nm fluorescence (AID 1100); conditions: higher = more signal
[4] = splicing luciferase reporter signal modulators, primary screen, spliceosome inhibition project, cell-based, HEK293, splice +/- reporter (AID 1101); conditions: luminescence, 24 h, higher = more signal, called active from +8 up or from −8 down;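 note: HEK293 cells carrying a splicing-competent luciferase reporter gene; test concentration not given here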
[5] = target: Fibroblast growth factor 10 (Homo sapiens) (UniProt O15520); assay: FGF10 binders on small-molecule microarrays, primary screen, biochemical, small-molecule microarray, 635 nm fluorescence (AID 1102); conditions: FGF10 binding, fluorescence 635 nm, higher = more signal
[6] = system: glycogen synthase kinase-3 (GSK3A per assay name; protocol says GSK3B); assay: GSK3 binders on small-molecule microarrays, primary screen, biochemical, small-molecule microarray, 635 nm fluorescence, GSK3A (AID 1103); conditions: small-molecule microarray binding, fluorescence 635 nm; higher = more signal; note: the record names both GSK3A and GSK3B
[7] = target: Epidermal growth factor receptor (Homo sapiens) (UniProt P00533); assay: EGFR binders on small-molecule microarrays, primary screen, biochemical, small-molecule microarray, 635 nm fluorescence (AID 1104); conditions: EGFR binding, higher = more signal;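 note: score merges 667 nm emission intensity with spot signal to noise over triplicate slides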
[8] = target: Follistatin-related protein 3 (Homo sapiens) (UniProt O95633); assay: FSTL3 binders on small-molecule microarrays, primary screen, biochemical, small-molecule microarray, 635 nm fluorescence (AID 1105); conditions: FSTL3 binding, higher = more signal;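 note: score merges emission near 667 nm and signal to noise per printed spot across three slides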
[9] = target: Dickkopf-related protein 1 (Homo sapiens) (UniProt O94907); assay: DKK1 binders on small-molecule microarrays, primary screen, biochemical, small-molecule microarray, 635 nm fluorescence scan (AID 1106); conditions: DKK1 binding, higher = more signal;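 note: score merges emission near 667 nm with signal to noise over three replicate slides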
[10] = system: Inhibin beta A chain (activin A); assay: INHBA (activin A) binders on microarrays, primary screen, biochemical, small-molecule microarray, 635 nm fluorescence scan (AID 1107); conditions: small-molecule microarray binding, higher = more signal;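 note: mouse activin A protein probed at 4.33 µg/mL on printed slides; score merges bound-protein fluorescence near 667 nm with spot signal-to-noise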
[11] = system: Human papillomavirus type 1a protein E7 (residues 44-93); assay: HPV1a E7 fragment binders on microarrays, primary screen, biochemical, small-molecule microarray, residues 44-93, 635 nm fluorescence (AID 1108); conditions: small-molecule microarray binding, fluorescence 635 nm; higher = more signal;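 note: E7 fragment applied at 1 µg/mL in TBST for 1 h at 4 C; score combines spot fluorescence with its signal to noise ratio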
[12] = modulators of HCV replicon luciferase signal, primary screen, HCV replication inhibitor project, Huh7 cells, luciferase reporter (AID 1109); conditions: 48 h, higher = more signal;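 note: huh7 hepatoma cells harbouring a luciferase neomycin HCV replicon reporter; luciferase luminescence as measure of HCV replicon replication; test concentration not given here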
[13] = target: Left-right determination factor 2 (Homo sapiens) (UniProt O00292); assay: LEFTY2 binders on small-molecule microarrays, primary screen, biochemical, small-molecule microarray, 635 nm fluorescence scan (AID 1110); conditions: LEFTY2 binding, higher = more signal
[14] = target: Calmodulin-1 (Homo sapiens) (UniProt P0DP23); assay: CALM1 binders on microarrays, EGTA buffer, profiling panel, biochemical, small-molecule microarray, Cy5-labelled CALM1 (AID 1111); conditions: Cy5-CALM1 binding fluorescence, higher = more signal;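 note: labelled calmodulin applied in Tris saline Tween buffer holding calcium plus EGTA and DTT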
[15] = target: Calmodulin-1 (Homo sapiens) (UniProt P0DP23); assay: calcium-bound CALM1 binders on microarrays, profiling panel, artefact control for SMM control-protein annotation, biochemical, small-molecule microarray, Cy5-labelled CALM1, plus calcium (AID 1112); conditions: Cy5-CALM1 binding fluorescence, higher = more signal;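 note: score merges spot fluorescence with signal to noise from triplicate slides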
[16] = small-molecule microarray binders of probe aWnt5a, primary screen, biochemical, biotinylated probe, 635/667 nm fluorescence (AID 1113); conditions: higher = more signal;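 note: score merges 667 nm fluorescence intensity with signal-to-noise per printed feature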
[17] = small-molecule microarray binders of probe aShh, primary screen, biochemical, biotinylated probe, 635/667 nm fluorescence (AID 1114); conditions: higher = more signal;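 note: probe is biotin-labelled aShh protein from a stem cell growth factor screen; measures binding of labelled protein to compounds printed on the slide; score merges feature fluorescence at 667 nm with signal-to-noise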
[18] = small-molecule microarray binders of probe aNog, primary screen, biochemical, biotinylated probe, 635/667 nm fluorescence (AID 1115); conditions: higher = more signal;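 note: probe is biotinylated aNog protein used at 0.15 µg/mL for 1 h at 4 C; z-score combines 667 nm fluorescence of each spot with its signal to noise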
[19] = target: Torsin-1A-interacting protein 1 (Homo sapiens) (UniProt Q5JTV8); assay: LAP1 binders from COS7 cell lysate, primary screen, small-molecule microarray, 635/667 nm fluorescence (AID 1116); conditions: COS7-hLAP1 lysate binding, 635 nm fluorescence, higher = more signal
[20] = target: Alpha-bungarotoxin (Bungarus multicinctus) (UniProt P60615); assay: alpha-bungarotoxin binders on microarray, profiling panel, artefact control for SMM control protein annotation, biochemical, small-molecule microarray, Alexa647 label, 635/667 nm fluorescence (AID 1117); conditions: alpha-BTX-A647 binding fluorescence, higher = more signal
Chain of Alpha-bungarotoxin (Bungarus multicinctus) (P60615 whole entry, looked up): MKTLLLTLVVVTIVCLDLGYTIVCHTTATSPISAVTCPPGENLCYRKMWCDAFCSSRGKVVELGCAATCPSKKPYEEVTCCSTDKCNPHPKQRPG

Chain of Follistatin-related protein 3 (Homo sapiens) (O95633 whole entry, looked up): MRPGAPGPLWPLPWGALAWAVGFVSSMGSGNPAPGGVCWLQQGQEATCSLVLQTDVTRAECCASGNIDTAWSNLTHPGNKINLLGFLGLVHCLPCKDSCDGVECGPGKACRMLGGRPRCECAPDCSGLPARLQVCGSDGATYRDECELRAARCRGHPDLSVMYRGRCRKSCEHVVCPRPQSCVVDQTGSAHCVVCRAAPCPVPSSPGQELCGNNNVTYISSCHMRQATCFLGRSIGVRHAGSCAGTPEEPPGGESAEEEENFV
Chain of Epidermal growth factor receptor (Homo sapiens) (P00533 whole entry, looked up): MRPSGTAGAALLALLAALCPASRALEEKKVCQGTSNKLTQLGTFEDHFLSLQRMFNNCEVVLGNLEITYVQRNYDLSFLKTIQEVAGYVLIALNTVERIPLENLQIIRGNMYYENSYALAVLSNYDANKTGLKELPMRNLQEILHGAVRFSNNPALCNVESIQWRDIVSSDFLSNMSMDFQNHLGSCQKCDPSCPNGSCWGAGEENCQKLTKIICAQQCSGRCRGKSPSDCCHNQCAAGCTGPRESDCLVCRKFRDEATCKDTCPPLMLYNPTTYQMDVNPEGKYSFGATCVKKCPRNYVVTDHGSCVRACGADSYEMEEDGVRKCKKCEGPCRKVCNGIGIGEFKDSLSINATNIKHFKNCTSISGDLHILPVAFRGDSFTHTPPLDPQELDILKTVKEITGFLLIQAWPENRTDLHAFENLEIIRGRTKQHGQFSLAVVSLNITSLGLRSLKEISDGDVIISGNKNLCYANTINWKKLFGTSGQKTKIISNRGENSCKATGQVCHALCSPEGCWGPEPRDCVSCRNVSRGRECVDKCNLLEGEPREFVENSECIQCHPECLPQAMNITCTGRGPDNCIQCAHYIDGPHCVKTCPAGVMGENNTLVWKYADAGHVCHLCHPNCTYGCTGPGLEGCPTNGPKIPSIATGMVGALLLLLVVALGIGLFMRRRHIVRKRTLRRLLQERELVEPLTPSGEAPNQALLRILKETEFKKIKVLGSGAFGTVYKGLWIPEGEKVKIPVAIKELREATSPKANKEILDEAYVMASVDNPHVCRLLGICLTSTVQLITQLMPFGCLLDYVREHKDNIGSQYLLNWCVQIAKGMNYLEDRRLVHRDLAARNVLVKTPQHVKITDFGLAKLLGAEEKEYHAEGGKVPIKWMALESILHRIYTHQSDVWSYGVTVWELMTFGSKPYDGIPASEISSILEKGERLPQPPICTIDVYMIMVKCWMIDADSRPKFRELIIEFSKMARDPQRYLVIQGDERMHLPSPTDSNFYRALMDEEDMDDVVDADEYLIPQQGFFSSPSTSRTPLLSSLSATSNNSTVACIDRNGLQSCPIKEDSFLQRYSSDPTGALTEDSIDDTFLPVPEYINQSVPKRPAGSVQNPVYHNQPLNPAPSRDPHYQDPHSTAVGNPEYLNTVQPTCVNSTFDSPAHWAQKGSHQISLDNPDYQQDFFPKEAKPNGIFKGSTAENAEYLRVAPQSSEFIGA
Chain of Left-right determination factor 2 (Homo sapiens) (O00292 whole entry, looked up): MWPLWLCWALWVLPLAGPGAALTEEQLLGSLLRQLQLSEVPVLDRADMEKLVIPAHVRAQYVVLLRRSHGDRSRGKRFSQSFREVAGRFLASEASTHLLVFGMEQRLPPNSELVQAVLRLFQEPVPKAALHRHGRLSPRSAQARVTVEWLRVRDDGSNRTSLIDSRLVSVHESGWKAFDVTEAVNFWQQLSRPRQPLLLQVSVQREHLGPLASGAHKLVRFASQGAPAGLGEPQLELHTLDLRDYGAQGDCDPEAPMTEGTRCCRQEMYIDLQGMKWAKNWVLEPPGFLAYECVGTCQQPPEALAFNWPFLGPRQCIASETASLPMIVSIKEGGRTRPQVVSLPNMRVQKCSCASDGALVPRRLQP
Chain of Dickkopf-related protein 1 (Homo sapiens) (O94907 whole entry, looked up): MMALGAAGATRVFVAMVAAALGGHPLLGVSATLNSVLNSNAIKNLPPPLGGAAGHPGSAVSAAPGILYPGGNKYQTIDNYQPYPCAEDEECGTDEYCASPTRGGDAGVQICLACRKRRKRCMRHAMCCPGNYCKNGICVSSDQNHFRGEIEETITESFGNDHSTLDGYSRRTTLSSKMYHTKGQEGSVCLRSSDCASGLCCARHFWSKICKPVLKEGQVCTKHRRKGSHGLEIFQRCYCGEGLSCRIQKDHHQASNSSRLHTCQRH
Chain of Torsin-1A-interacting protein 1 (Homo sapiens) (Q5JTV8 whole entry, looked up): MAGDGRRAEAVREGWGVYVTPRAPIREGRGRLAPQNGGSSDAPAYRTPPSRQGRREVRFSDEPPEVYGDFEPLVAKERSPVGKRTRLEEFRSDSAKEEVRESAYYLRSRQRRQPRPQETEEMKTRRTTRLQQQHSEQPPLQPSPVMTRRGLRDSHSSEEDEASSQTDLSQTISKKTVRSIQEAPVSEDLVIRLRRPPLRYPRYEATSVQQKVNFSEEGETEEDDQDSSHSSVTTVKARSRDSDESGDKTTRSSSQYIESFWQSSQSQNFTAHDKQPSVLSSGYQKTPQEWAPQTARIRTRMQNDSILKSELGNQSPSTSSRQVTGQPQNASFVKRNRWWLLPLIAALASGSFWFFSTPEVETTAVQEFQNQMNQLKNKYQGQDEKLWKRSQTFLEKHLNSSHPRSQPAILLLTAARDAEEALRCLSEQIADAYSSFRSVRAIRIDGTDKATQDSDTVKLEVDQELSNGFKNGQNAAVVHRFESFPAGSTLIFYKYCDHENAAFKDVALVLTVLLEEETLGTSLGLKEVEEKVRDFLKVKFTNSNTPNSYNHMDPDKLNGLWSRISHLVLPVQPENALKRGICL
Chain of Fibroblast growth factor 10 (Homo sapiens) (O15520 whole entry, looked up): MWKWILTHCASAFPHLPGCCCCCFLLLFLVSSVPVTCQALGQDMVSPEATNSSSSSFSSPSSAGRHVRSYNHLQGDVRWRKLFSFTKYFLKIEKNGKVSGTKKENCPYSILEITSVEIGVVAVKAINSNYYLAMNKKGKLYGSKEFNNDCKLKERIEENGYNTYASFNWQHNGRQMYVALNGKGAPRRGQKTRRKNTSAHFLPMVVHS

Row | SMILES | composite z-score [1] | composite z-score [2] | composite z-score [3] | z-score [4] | composite z-score [5] | composite z-score [6] | composite z-score [7] | composite z-score [8] | composite z-score [9] | composite z-score [10] | composite z-score [11] | z-score [12] | composite z-score [13] | composite z-score [14] | composite z-score [15] | composite z-score [16] | composite z-score [17] | composite z-score [18] | composite z-score [19] | composite z-score [20]
1 | C=CCN(CCCCC)C(=O)C1N(CCOCCO)C(=O)C2C(C(=O)O)C3C=CC21O3 (stereo not given) | 0.128 and 1.72 | -0.344 and -0.208 | 0.77 and 0.925 | 0.8 (inactive) and 1.24 (inactive) | -1.48 and -1.61 | -1.97 and -0.615 | -1.74 and -1.79 | -1.54 and -1.58 | -2.58 and -3.23 | -1.97 and -1.95 | -1.53 and -0.495 | -0.586 and 0.715 | -2.78 and -1.83 | -0.368 and -0.355 | 1.01 and 1.07 | -0.276 and -0.328 | 0.0048 and -0.124 | -0.149 and -0.201 | -1.04 and 1.94 | -1.16 and -3.11
2 | COC(=O)C1=C(C)N(Cc2ccccc2)[C@]23O[C@](C(=O)OC)(C(=O)N2[C@@H]1c1ccccc1)[C@H]1C(=O)N(c2ccccc2)C(=O)[C@H]13 | 0.224 and 0.295 | -0.0965 and 0.134 | -0.362 and -0.418 | 0.0537 (inactive) and -0.654 (inactive) | 0.775 and 1.09 | 0.989 and 0.463 | 0.367 and 0.392 | 0.514 and 0.835 | 0.629 and 0.666 | 0.111 and -0.155 | -0.167 and 0.131 | -0.716 and -0.479 | 0.688 and 0.613 | 0.361 and -0.212 | -0.298 and -0.362 | -0.197 and -0.0882 | -0.304 and -0.0066 | -0.341 and 0.0299 | -0.233 and 0.633 | 1.34 and 1.08
3 | O=c1n(-c2ccccc2)c(=O)n2n1CC[C@@H]1C(=NOC[C@@H](O)COCc3ccco3)[C@H]3O[C@H]3[C@@H](O)[C@@H]12 | 0.981 and 1.38 | -0.418 and -0.503 | -0.929 and -0.662 | -1.51 (inactive) and 0.0711 (inactive) | 0.526 and -0.556 | 0.605 and -0.449 | 0.634 and 0.518 | 0.973 and 0.426 | 1.24 and 0.48 | 0.467 and 0.442 | 0.334 and -1.78 | 0.273 and -3.95 | 0.549 and 0.474 | -0.288 and -0.601 | -1.31 and -0.958 | -0.0659 and -0.0276 | -0.367 and -0.0035 | -0.261 and -0.0733 | 0.721 and 0.223 | 0.719 and 0.0807
